This is part of a sample that, as a whole, favours compounds with a hit. Of some 83,000 tested, about 20% had one in any assay.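 Percent growth is the endpoint: 0 to 100 indicates growth inhibition (40 means 60% inhibition), 0 means no net growth, and negative values indicate cell death.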 A number with no mark means an inactive call. The source made the active and inactive calls. The calls were made as follows: active = growth percent below 10; inactive = the rest.

For the assay, the system named is HL-60(TB) leukemia. Put plainly: NCI-60 one-dose screen, 48 h (100 = growth as untreated, 0 = no growth, -100 = all killed). The note with it: 10 µM unless noted.
As to `CN(C)C(=O)c1ccc(SC(=S)NCc2ccccc2)cc1`, the growth was -32% [100 µM] (active).
In the case of `Cc1ccc(S(=O)(=O)N/N=C\c2cc(Cl)ccc2O)cc1`, the growth is 91.7%.
As to `CN1CCN(Cc2ccc(NC(=O)c3cncc(C#Cc4c(N)ncc5ccc(F)cc45)c3)cc2C(F)(F)F)CC1`, the growth was 17.4%.
Take `COc1ccc(Nc2ncc(Br)c(NCCCNC(=O)C3CCCC3)n2)cc1`: the growth was 17%.
In the case of `COc1ccc(-c2cc(C(=O)N=Nc3c(O)[nH]c4ccc(Br)cc34)no2)cc1`, the growth is 95.1%.
For the compound `CCN=C1C=CC(=C(c2ccc(N)cc2)c2ccc(N(CC)CC)c(C)c2)C=C1`, the growth was -11% (active).
As to `C=CCN1C(=O)c2cccc3c(N4CCOCC4)ccc(c23)C1=O`, the growth was -5.15% (active).
Consider `OC(CBr)c1ccnc2ccccc12` (stereo not given), for which the growth is 100%.
In the case of `CC[N+](CCCCCCCCCC[N+](CC)(c1ccccn1)c1ccccn1)(c1ccccn1)c1ccccn1` it was -50.7% (active); in that of `COc1ccc(C(=O)/C=C/c2sc(Cl)nc2Cl)cc1`, 32.3%.
On to `C[C@@H](C[C@H](CCOCc1cccnc1)c1ccccc1)c1cc2ccccc2o1`, for which the growth was 98%.
`COC12C=C/C(=C(/C(=O)OCc3cncnc3)C(=O)CCCCCCCCC3(OC)C=C/C(=C(/C(=O)OCc4cncnc4)C(=O)CCCCCCCC1)O3)O2`: the growth was -27.4% (active).
In the case of `O=C(N/N=C/c1ccc(Cl)cc1)c1ccc(NC(=O)c2ccccn2)cc1` it was 103%.
Consider `O=c1[nH]nc(-c2ccccc2)c2sc(NC(=S)Nc3ccc(Cl)cc3)nc12`, for which the growth was 72.6%.
For the compound `CN(C)c1nc(-c2cccs2)n2nc(-c3ccco3)cc2n1`, the growth is 95.3%.
For `C/C(=C/CCC(C)[C@@H]1CC[C@]2(C)C3=C(CC[C@@]12C)[C@@]1(C)CCC(=O)C(C)(C)[C@@H]1CC3)C(=O)O` (stereo not given in full), the growth was -58.8% (active).
As for `Nc1cccc2c1C(=O)c1cccc(NC(=O)c3ccccc3)c1C2=O`, the growth is 1.36% (active).
In the case of `COc1ccc2c(c1)CCCC21C(=O)Nc2c(Cl)cccc21` (stereo not given), the growth is 33.9%.
Take `Nc1n[nH]c2cccc(C#Cc3cccc(C(=O)Nc4ccc(CN5CCOCC5)c(C(F)(F)F)c4)c3)c12`: the growth is 7.67% (active).
For `Cc1sc2c(c1C)c(=O)nc1c(-c3nc(-c4ccccc4)cs3)n[nH]n12`, the growth is 94.1%.
In the case of `C[C@]12CC[C@@H]3c4ccc(O)cc4CC[C@H]3[C@@H]1CC[C@@H]2NS(=O)(=O)c1cccc(Br)c1` it was 35.2%; in that of `CCCCCC#CC1OC23CCCCC2C(C#N)(C(=N)O3)C1(C#N)C#N` (stereo not given), 81%.
With `CC(=O)OC(C)C(=O)NCC(C)O` (stereo not given), the growth was 86.9%.
For `COc1ccc2nc3c(n2c1)C(=O)C(=O)c1ccccc1-3`, the growth was -48.9% (active).
For the compound `Oc1ccccc1C=NCC1CCC(CN=Cc2ccccc2O)CC1` (stereo not given), the growth is 123%.
For the compound `COc1ccc(Cn2c(SC)nc(=O)n(Cc3ccc(Cl)cc3)c2=O)cc1`, the growth is 94.2%.
In the case of `COc1ccc(OC)c(-c2cc(-c3ccc(Cl)cc3)c3c(N)c(C(=O)c4ccc(Cl)cc4)sc3n2)c1`, the growth is 110%.
In the case of `COc1ccc(OC)c(/C=C/[C@H]2O[C@@H](C)[C@H](O)[C@@H]2O)c1` it was 88.3%.
As for `Cc1nc(Nc2ccc(N)cc2)c2ccccc2n1`, the growth was 62%.
Turning to `COc1cccc(Nc2nc(SC)nc(-c3cccc([N+](=O)[O-])c3)c2C#N)c1`, the growth was 112%.
As for `COc1ccc(-n2nc(C)c3c(Nc4ccc(NC(=O)Nc5c(Cl)cccc5Cl)cc4)ncnc32)cc1`, the growth was 97.8%.
Take `COc1cc(-c2ccc(-c3ccc(C(=N)N)s3)s2)cc(OC)c1OC`: the growth was -56.6% (active).
With `Cc1ccc(CNc2ccc3nc(CCC(C)C)[nH]c3c2)cc1`, the growth is 93.7%.
As to `C=CC(=O)Nc1cc(Nc2nccc(-c3cn(C)c4ccccc34)n2)c(OC)cc1N(C)CCN(C)C`, the growth is -65.8% (active).
In the case of `COc1ccc(C)c2sc(N(Cc3cccnc3)C(=O)c3ccc(C#N)cc3)nc12` it was -6.46% (active); in that of `CNC(=O)c1cc(Oc2ccc3nc(NC(=O)Nc4cc(C(F)(F)F)cc(C(F)(F)F)c4)sc3c2)ccn1`, -39.8% (active); in that of `CC1CC(C)/C(=N/NC(N)=O)C(C(O)CC2CCC(=O)NC2=O)C1` (stereo not given), 40.1%.
Regarding `Cc1nc2sc(C(=O)Nc3cccc4ccccc34)c(N)c2cc1C(=O)/C=C/c1ccccc1`, the growth is 4.48% (active).
Turning to `O=c1ccc(=O)n(-c2nc(-c3ccc([N+](=O)[O-])cc3)cs2)[nH]1`, the growth was 89%.
For `CCCC(=O)Oc1ccc2ccccc2c1`, the growth is 98.5%.
